Reference: PubChem BioAssay (NCI)
The panel holds about 83,000 compounds, 20% with a hit somewhere; the sample as a whole holds those more often.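 Each cell line was grown in a 96-well plate and treated with one concentration of compound for 48 hours. Values below 10 were considered active.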 Activity calls are given as the source filed them.

How the values were obtained:
Assay in all cases: NCI-60 one-dose screen, 48 h (100 = growth as untreated, 0 = no growth, -100 = all killed)
Settings in all cases: 10 µM unless noted
[1] = tested on: SK-MEL-2 melanoma
[2] = tested on: EKVX NSCLC
[3] = tested on: SN12C renal
[4] = tested on: UO-31 renal
[5] = tested on: TK-10 renal
[6] = tested on: ACHN renal
[7] = tested on: CAKI-1 renal
[8] = tested on: A498 renal
[9] = tested on: CCRF-CEM leukemia
[10] = tested on: MOLT-4 leukemia
[11] = tested on: SR leukemia
[12] = tested on: RPMI-8226 leukemia
[13] = tested on: OVCAR-8 ovarian
[14] = tested on: OVCAR-5 ovarian
[15] = tested on: OVCAR-4 ovarian
[16] = tested on: SK-OV-3 ovarian
[17] = tested on: OVCAR-3 ovarian
[18] = tested on: HS 578T breast
[19] = tested on: NCI/ADR-RES ovarian
[20] = tested on: IGROV1 ovarian

Measured: growth

N=c1c2c(=N)n3c(nc2nc2n1-c1ccccc1Sc1ccccc1-2)sc1cc(Cl)ccc13
inactive: [2] 13.8% | [3] 25% | [5] 33.6% | [6] 18.2% | [9] 37.7% | [10] 48.4% | [11] 25.9% | [12] 14.5% | [13] 26.5% | [14] 92.2% | [16] 49.6% | [18] 32% | [19] 30.1%
active: [1] -2.45% | [4] 7.88% | [7] 8.56% | [8] 0.653% | [15] 8.65% | [17] 7.88%

COc1cc(Nc2ncccc2NC(=O)c2cn(Cc3cccc(Oc4ccccc4)c3)nn2)cc(OC)c1
inactive: [1] 95.7% | [2] 75% | [3] 84.2% | [4] 50.7% | [5] 100% | [6] 86.1% | [7] 83.9% | [8] 76.2% | [9] 84.5% | [10] 59.6% | [11] 40.8% | [12] 71.6% | [13] 87.8% | [14] 107% | [15] 92.7% | [16] 96.2% | [17] 85.3% | [18] 79.3% | [19] 76%

O=c1oc2c(cnc3ccccc32)cc1-c1cccs1
inactive: [1] 108% | [2] 103% | [3] 98.4% | [4] 88.3% | [5] 106% | [6] 102% | [7] 88.9% | [8] 107% | [9] 103% | [10] 102% | [11] 103% | [12] 103% | [13] 100% | [14] 108% | [15] 100% | [16] 106% | [17] 119% | [18] 99% | [19] 104%

CN1C(=O)N(C)C2C1NC(=S)N2/N=C/C=C/c1ccccc1[N+](=O)[O-] (stereo not drawn)
inactive: [1] 17% | [2] 43.6% | [3] 31.4% | [4] 44.6% | [5] 42.8% | [6] 30.7% | [7] 23% | [8] 10.8% | [10] 27.8% | [11] 15.2% | [13] 36.3% | [14] 74.9% | [15] 51.1% | [16] 27% | [18] 17.1% | [19] 29.1%
active: [9] 7.73% | [12] 2.85% | [17] 8.13%

Cc1cccc(N2CCN(C(=S)c3ccc4c(c3)OCO4)CC2)c1
inactive: [2] 47.1% | [3] 40% | [4] 25.6% | [5] 36.5% | [6] 43.1% | [7] 15.1% | [8] 11.7% | [9] 16.5% | [10] 22% | [11] 16.9% | [12] 20% | [13] 27.6% | [14] 50.3% | [15] 66.6% | [16] 19.2%
active: [1] 9.2% | [17] -33.9% | [18] -27.7% | [19] -18.6%

Cc1ccc(-c2csc(NC(=O)N3CCN(c4cc5c(cc4F)c(=O)c(C(=O)O)cn5C4CC4)CC3)n2)cc1
inactive: [2] 20.4% | [3] 15.5% | [5] 26.1% | [7] 22.2% | [9] 12.9% | [11] 18.2% | [14] 23.2% | [15] 33.5% | [18] 38.6% | [19] 21.8%
active: [1] -26.3% | [4] 8.87% | [6] 5.91% | [8] 2.51% | [10] 3.49% | [12] 4.84% | [13] 7.72% | [16] -11.6% | [17] 7.6%

CCCCSCC(=O)c1ccccc1
inactive: [1] 85.2% | [2] 99% | [3] 103% | [4] 85% | [5] 86.1% | [6] 101% | [7] 94.4% | [8] 106% | [9] 91.9% | [10] 92.9% | [11] 88.3% | [12] 106% | [13] 94.2% | [14] 95.2% | [16] 81.4% | [20] 99.3% | [17] 99.3% | [18] 110% | [19] 97.9%

CCN(CC)CCCC(C)Nc1ccc2cc(OC)ccc2n1 (stereo not drawn)
inactive: [1] 116% | [2] 91.4% | [3] 104% | [4] 91.3% | [5] 106% | [6] 107% | [7] 101% | [8] 84.5% | [9] 107% | [10] 116% | [11] 120% | [12] 97% | [13] 99.8% | [14] 109% | [15] 62% | [16] 113% | [17] 98.8% | [18] 99.9% | [19] 108%

COc1cc(C(=O)/C=C/c2c(-c3cccs3)nc3ccccn23)cc(OC)c1OC
inactive: [1] 10.7% | [4] 10.7% | [9] 12.3% | [11] 13.8% | [14] 18.4% | [15] 13.1%
active: [2] 4.84% | [3] 4.93% | [5] 0.55% | [6] -23.4% | [7] -5.58% | [8] -21.8% | [10] -0.559% | [12] -9.49% | [13] 9.84% | [16] 3.6% | [17] -36.5% | [18] -1.24% | [19] -15.6%

Nc1ccc([N+](=O)[O-])cc1N=C/C=C/c1ccccc1
inactive: [1] 43.5% | [2] 97.5% | [3] 50.6% | [4] 43.3% | [5] 79.8% | [6] 81.7% | [7] 73.1% | [8] 79.3% | [9] 18.3% | [10] 14.8% | [11] 35.5% | [12] 25.6% | [13] 79.9% | [14] 90.9% | [16] 87.6% | [20] 64.8% | [17] 84.1% | [18] 67.4% | [19] 50.9%

COc1ccc2nc(SCC(=O)Nc3ccccc3C)[nH]c2c1
inactive: [1] 101% | [2] 88.4% | [3] 95.2% | [4] 74.3% | [5] 105% | [6] 94.4% | [7] 88% | [9] 87.5% | [10] 88.8% | [11] 89.5% | [13] 94.2% | [14] 99.6% | [15] 95.2% | [16] 105% | [20] 103% | [17] 107% | [18] 90.9% | [19] 99%
active: [8] -41.9%

COCC[C@H]1CCC/C=C/[C@@H]2C[C@H](O)C[C@H]2[C@H](O)/C=C/C(=O)O1
active: [1] -3.55% | [2] 4.95% | [3] 8.16% | [5] -38.5% | [6] 4.75% | [7] -18.6% | [8] -31.1% | [10] 7.61% | [11] 2.43% | [13] 5.65% | [14] 9.73% | [17] -47.8% | [19] 3%
inactive: [4] 10.9% | [9] 17.6% | [15] 26.6% | [16] 33.6% | [20] 16.1% | [18] 30.1%
